“And” between values parts separate entries of the source, which are not always exact repeats. Identical values can stand only once. The whole screen tested about 5,500 compounds, of which about 2,000 (36%) were called active. Another 18% or so got no clear call; they are omitted. Cut-off read from the data, not from the text of the source: active = normalized growth mostly below about 0.91 (no sharp cut-off); inconclusive = no clear call, values can overlap the other calls; inactive = mostly above about 0.92. The list shows a part of the results. Where a structure was tested more than once in an assay, its records may differ in their call.
Assay: chemical genetic growth profiling, strain panel (AID 1159580);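 note: tested at 20 µM; growth read once vehicle control cultures reached saturation at 30 °C; 1 = growth at the plate median or of vehicle wells; lower values mean less growth of the strain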
Conditions: S. cerevisiae deletion strains, growth OD

Measured: normalized growth

CN(C)CCCN1c2ccccc2Sc2ccc(C(F)(F)F)cc21
inactive: locus YAL013W, strain DEP1, stronger effect = lower value 0.982 and 0.939 | locus YAL030W, strain snc1, stronger effect = lower value 1.01 | locus YAL040C, strain CLN3, stronger effect = lower value 0.99 | locus YBL061C, strain skt5, stronger effect = lower value 1.02 | locus YBR009C, strain hhf1, stronger effect = lower value 0.961 | locus YBR021W, strain FUR4, stronger effect = lower value 1.04 | locus YBR023C, strain chs3, stronger effect = lower value 0.999 | locus YBR171W, strain sec66, stronger effect = lower value 1.03 | locus YBR229C, strain ROT2, stronger effect = lower value 0.955 | locus YBR231C, strain swc5, stronger effect = lower value 1.04 | locus YBR279W, strain paf1, stronger effect = lower value 1.01 | locus YCL011C, strain gbp2, stronger effect = lower value 1.01 | locus YCL016C, strain dcc1, stronger effect = lower value 1.01 | locus YCL029C, strain bik1, stronger effect = lower value 0.968 | locus YCL061C, strain MRC1 (second series), stronger effect = lower value 0.987 | locus YCL061C, strain MRC1, stronger effect = lower value 1.02 | locus YCL069W, strain vba3, stronger effect = lower value 1.01 | locus YCR088W, strain abp1, stronger effect = lower value 1.02 | locus YDL005C, strain med2, stronger effect = lower value 1.06 | locus YDL035C, strain GPR1, stronger effect = lower value 0.983 | locus YDL040C, strain nat1, stronger effect = lower value 1.01 | locus YDL074C, strain BRE1, stronger effect = lower value 1.01 | locus YDL101C, strain DUN1, stronger effect = lower value 0.981 | locus YDL134C, strain PPH21, stronger effect = lower value 0.99 | locus YDL185W, strain tfp1, stronger effect = lower value 0.963 | locus YDL192W, strain arf1, stronger effect = lower value 0.963 | locus YDR001C, strain nth1, stronger effect = lower value 1.02 | locus YDR101C, strain arx1, stronger effect = lower value 0.994 | locus YDR150W, strain NUM1, stronger effect = lower value 0.978 and 0.989 | locus YDR159W, strain sac3, stronger effect = lower value 1.07 | locus YDR162C, strain NBP2, stronger effect = lower value 0.971 | locus YDR297W, strain sur2, stronger effect = lower value 1.02 | locus YDR318W, strain mcm21, stronger effect = lower value 1 | locus YDR334W, strain swr1, stronger effect = lower value 1.02 | locus YDR335W, strain msn5, stronger effect = lower value 1.02 | locus YDR363W, strain ESC2, stronger effect = lower value 0.896 | locus YDR388W, stronger effect = lower value 0.986 | locus YDR502C, strain sam2, stronger effect = lower value 0.992 | locus YEL003W, strain gim4, stronger effect = lower value 1 | locus YEL037C, strain rad23, stronger effect = lower value 1.01 | locus YEL061C, strain CIN8 (second series), stronger effect = lower value 1.01 | locus YEL061C, strain CIN8, stronger effect = lower value 0.989 | locus YER002W, strain NOP16, stronger effect = lower value 1.04 | locus YER015W, strain faa2, stronger effect = lower value 1.01 | locus YER016W, strain bim1, stronger effect = lower value 1.02 | locus YER110C, stronger effect = lower value 0.961 | locus YER111C, strain swi4, stronger effect = lower value 1.01 | locus YER155C, strain BEM2 (second series), stronger effect = lower value 1.06 | locus YER155C, strain BEM2, stronger effect = lower value 1 | locus YER167W, strain BCK2, stronger effect = lower value 0.997 | locus YGL078C, strain dbp3, stronger effect = lower value 0.985 | locus YGL086W, strain mad1, stronger effect = lower value 0.998 | locus YGL167C, strain pmr1, stronger effect = lower value 1.02 | locus YGL173C, strain kem1, stronger effect = lower value 0.996 | locus YGL227W, strain vid30, stronger effect = lower value 1.03 | locus YGL240W, strain doc1, stronger effect = lower value 1.05 | locus YGL248W, strain PDE1, stronger effect = lower value 0.983 | locus YGL253W, strain hxk2, stronger effect = lower value 1 | locus YGR078C, strain PAC10, stronger effect = lower value 1.01 | locus YGR135W, strain pre9, stronger effect = lower value 0.982 | locus YGR252W, strain gcn5, stronger effect = lower value 0.989 | locus YHR013C, strain ard1, stronger effect = lower value 0.939 | locus YHR027C, strain rpn1, stronger effect = lower value 1.01 | locus YHR030C, strain SLT2, stronger effect = lower value 0.991 and 1 | locus YHR079C, strain IRE1 (second series), stronger effect = lower value 0.975 | locus YHR079C, strain IRE1, stronger effect = lower value 0.991 | locus YHR094C, strain hxt1, stronger effect = lower value 0.981 | locus YHR129C, strain ARP1, stronger effect = lower value 1 | locus YHR142W, strain chs7, stronger effect = lower value 0.958 | locus YHR200W, strain rpn10, stronger effect = lower value 0.988 | locus YIL066C, strain RNR3, stronger effect = lower value 0.973 | locus YIL073C, strain SPO22, stronger effect = lower value 0.942 | locus YIL125W, strain kgd1, stronger effect = lower value 0.974 | locus YIR030C, strain dcg1, stronger effect = lower value 0.974 | locus YJL092W, strain hpr5, stronger effect = lower value 1.01 | locus YJL095W, strain BCK1 (second series), stronger effect = lower value 0.968 | locus YJL095W, strain BCK1, stronger effect = lower value 1.02 and 0.998 | locus YJL115W, strain asf1, stronger effect = lower value 1.03 | locus YJL129C, strain trk1, stronger effect = lower value 1.03 | locus YJL134W, strain LCB3, stronger effect = lower value 0.987 | locus YJL154C, strain vps35, stronger effect = lower value 1.01 | locus YJL164C, strain tpk1, stronger effect = lower value 0.921 | locus YJL166W, strain qcr8, stronger effect = lower value 0.951 | locus YJL168C, strain set2, stronger effect = lower value 0.978 | locus YJL187C, strain SWE1 (second series), stronger effect = lower value 0.992 | locus YJL187C, strain SWE1, stronger effect = lower value 1.01 | locus YJR043C, strain POL32, stronger effect = lower value 1
active: locus YAL021C, strain ccr4, stronger effect = lower value 0.799 | locus YAL026C, strain drs2, stronger effect = lower value 0.329 | locus YDR069C, strain doa4, stronger effect = lower value 0.846 | locus YDR137W, strain rgp1, stronger effect = lower value 1.25 [resistant] | locus YDR195W, strain ref2 1.27 [resistant] | locus YDR392W, strain spt3, stronger effect = lower value 1.22 [resistant] | locus YFR010W, strain ubp6, stronger effect = lower value 0.831
0.976 (inactive) and 0.395 (active): locus YGR229C, strain SMI1, stronger effect = lower value
